Results reported in PubChem BioAssay AID651820 (National Center for Advancing Translational Sciences (NCATS), 2012).
In all, about 340,000 compounds went through this assay and about 12,000 (3.5%) were called active. Inconclusive results (about 18%) are left out. The call rests on the fitted dose curve; in most records, active means well fitted inhibition curve with a large enough effect; inconclusive means small, poorly fitted or top-dose-only effect, or another doubt; inactive means no such curve, though single readings can be large or run the other way. Many of the other results were omitted from the sample, so actives are more common in it than they were. Non-standard residues stand in square brackets, D forms with d. Residues, ends and D or L forms follow the SMILES beside them. ξ: configuration not given here. Ac5c = NC1(C(=O)O)CCCC1; ξS = NC(CO)C(=O)O

assay: qHTS Assay for Inhibitors of Hepatitis C Virus (HCV); conditions: Huh7.5.1 HCVcc-Cre infection, luciferase reporter, 44 h; series mostly up to 41.8 µM; activity change, negative = inhibition: at the top concentration
Summary of the method: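 Infectious HCVcc-Cre (~0.5 moi) was added to cells just after compound, with cells seeded 4 h earlier at 1,000 per well. Luciferase activity after 44 h culture reported infection; substrate was incubated 15 min at room temperature before reading.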
On the % scale 0 is the no-effect control and ±100 the full control effect; potency means the concentration at half of the fitted maximal effect.

Structure (SMILES)	activity change, negative = inhibition	Potency
COc1ccc(OC)c(/C=N/NC(=O)c2ccc[n+](CC(=O)c3ccccc3)c2)c1	-14.2% (inactive)	
Cc1noc(C)c1NC(=O)Nc1ccc2c(c1)C(=O)N([C@H](C)CO)C[C@H](C)[C@@H](CN(C)C(=O)Nc1ccccc1)O2	14.4% (inactive)	
COC(=O)CC(CC(=O)OC)n1cccc1	12.6% (inactive)	
O=C1C=CN2CCCC2CC1 (stereo not drawn)	-5.11% (inactive)	
Cc1nnc(NC(=O)/C=C/c2ccco2)s1	13% (inactive)	
NC1=NOC(=O)C1C1CCCCC1 (stereo not drawn)	-2.58% (inactive)	
O=C(Nc1ncccc1O)c1ccc(C(=O)c2ccccc2)cc1	8.38% (inactive)	
CN(Cc1cccnc1)C(=O)c1cc(COc2ccc3ncccc3c2)on1		3.98 µM (active)
CCN(C(=O)CSc1nnnn1-c1ccc(OC)cc1)C1CCS(=O)(=O)C1 (stereo not drawn)	0.363% (inactive)	
Cc1nn(-c2ccc(F)cc2)c(Cl)c1/C=C(/CCC(=O)O)c1nc2ccccc2s1	22.1% (inactive)	
CN1CCc2nc(SC(C(=O)O)c3ccccc3)c(C#N)c(-c3cccs3)c2C1 (stereo not drawn)		10 µM (active)
N#Cc1cccc(NC(=O)COC(=O)c2ccccc2C(=O)c2ccc(Cl)c([N+](=O)[O-])c2)c1		10 µM (active)
CC(C#N)(NC(=O)CN1CCN(S(=O)(=O)c2cc(C(F)(F)F)ccc2Cl)CC1)C1CC1 (stereo not drawn)	-19.9% (inactive)	
CC(=O)c1c(C)[nH]c(C(=O)OCC(=O)Nc2cc(S(=O)(=O)N3CCCCC3)ccc2C)c1C	-17.6% (inactive)	
COc1ccc(CNc2nccs2)cc1	13.7% (inactive)	
CCC1CCCCN1C(=S)NC(=O)c1ccco1 (stereo not drawn)	20.7% (inactive)	
COc1ccc(OC)c(C2C3=C(N=c4s/c(=C\c5cccc(O)c5)c(=O)n42)c2ccccc2CC3)c1 (stereo not drawn)		10 µM (active)
CC1=CC(=Cc2sc3ccccc3[n+]2C)C=C(C)O1		5.01 µM (active)
CNc1nc(=O)n(C2CCCO2)cc1C (stereo not drawn)	29.5% (inactive)	
CCc1ccc(CNC(=O)C2CCN(c3nnc(C)c4c(C)n(-c5ccc(C)cc5)nc34)CC2)cc1		8.91 µM (active)
Cc1occc1-c1nnc(SCC(=O)NC2(C#N)CCCC2)n1C	12% (inactive)	
COCCOC(=O)c1[nH]c2c(c1C)C(=O)CC(c1ccc(OC)cc1)C2 (stereo not drawn)	-18.2% (inactive)	
O=C(CCNS(=O)(=O)c1ccccc1)NCCCc1ccccc1	-6.15% (inactive)	

Structure (SMILES)	activity change, negative = inhibition	Potency
Cc1noc(C)c1S(=O)(=O)N(C)C[C@H]1Oc2ccc(NC(=O)C3CCCCC3)cc2C(=O)N([C@H](C)CO)C[C@@H]1C	-2.1% (inactive)	
N#Cc1c(-c2ccccc2)c(-c2ccccc2)n[nH]c1=O	10.3% (inactive)	
O=C(CSCC(=O)Nc1cccc([N+](=O)[O-])c1)Nc1ccccc1	11.5% (inactive)	
CCCCOC(=O)Cn1c(=N)n(CCN(CC)CC)c2ccccc21	6.51% (inactive)	
CCOC(=O)C1=C(c2ccccc2)NC(=S)NC1c1ccc(Cl)cc1 (stereo not drawn)		11.2 µM (active)
Clc1cccc(-c2nc(NCC3CCCO3)c3ccccc3n2)c1 (stereo not drawn)	-57.3% (inactive)	
Cc1cc(N2CCCC2)n2nc(C)c(-c3ccccc3)c2n1	5.02% (inactive)	
CN(Cc1cnccn1)C(=O)c1cc(COc2cccc(C(F)(F)F)c2)on1	-13.9% (inactive)	
CC(=O)N1c2ccc(S(=O)(=O)N3CCC(C(=O)NC4CCCCC4C)CC3)cc2CC1C (stereo not drawn)	0.0955% (inactive)	
CCOc1cccc(C(=O)Nc2nnc(-c3cccs3)s2)c1	21.8% (inactive)	
N=C1c2ccccc2-c2ccccc21	8.98% (inactive)	
O=C(COC(=O)/C=C/c1ccc(OC(F)F)cc1)NC1CCCCC1	7.61% (inactive)	
CCOc1cc(N2CCOCC2)c(OCC)cc1NC(=O)c1cc(C)nc2ccccc12	1.73% (inactive)	
C#CCOCCOCCOCCNc1nc(N2CCN(C(=O)[C@H](CCCN=C(N)N)n3cc(C(N)[C@@H](C)CC)nn3)CC2)nc(N2CCN(C(=O)[C@H](CO)n3cc([C@@H](N)C(C)C)nn3)CC2)n1 (stereo partly drawn)	-18.2% (inactive)	
O=[N+]([O-])c1ccc(N2CCN(S(=O)(=O)c3ccc4ccccc4c3)CC2)cc1NCc1ccco1	-2.92% (inactive)	
CCN(CC)S(=O)(=O)c1ccc(OC)c(NC(=O)CCc2c(C)noc2C)c1	-29.5% (inactive)	
CCOC(=O)C(CO)NC(=O)C1(NC(C)=O)CCCC1 (stereo not drawn) (Ac-[Ac5c]-[ξS]-OEt)	10.5% (inactive)	
Cc1ccc(CNC(=O)c2cccc3c2C(=O)c2ccc(N4CCC(C)CC4)cc2S3(=O)=O)cc1		10 µM (active)
COc1ccc(/C=N/NC(=O)c2cccc(C(F)(F)F)c2)cc1	17.5% (inactive)	
COc1cccc(CC2(CO)CCCN(Cc3ccc(OC(F)F)cc3)C2)c1 (stereo not drawn)	-16% (inactive)	
O=c1oc(-c2ccco2)nc2sc3c(c12)CCCCC3	0.369% (inactive)	
O=C(Nc1ccc(F)c([N+](=O)[O-])c1)C1CCCO1 (stereo not drawn)	0.692% (inactive)	
CCc1ccc(C(=O)NNC(=O)C2CCN(c3ncnc4sc(C)c(C)c34)CC2)cc1		12.6 µM (active)

Structure (SMILES)	activity change, negative = inhibition	Potency
OCC1(Cc2ccccc2)CCN(Cc2cc3ccccc3o2)CC1	1.23% (inactive)	
O=C(NCC1CCCO1)c1cc2c([nH]c3ccccc32)c(-c2ccc(F)cc2)n1 (stereo not drawn)		1.58 µM (active)
CCn1c(SCC(=O)NCC2CCCO2)nc2ccccc21 (stereo not drawn)	5.12% (inactive)	
Clc1nc(NC2CCCC2)nc(N2CCOCC2)n1		14.1 µM (active)
O=C(NCCc1ccccc1)C1CCN(S(=O)(=O)c2ccc(Br)s2)CC1	5.95% (inactive)	
COc1c(C)cccc1C(=O)Nc1cc(Cl)ccc1N1CCOCC1	7.94% (inactive)	
CCOC(=O)c1c(NC(=S)NC)sc2c1CCCC2	-8.22% (inactive)	
CCOC(=O)Nc1ccc2c(c1)N(C(=O)CCN1CCN(CCO)CC1)c1ccccc1CC2	6.1% (inactive)	
CN(C)S(=O)(=O)c1ccc(Oc2ccc(S(=O)(=O)N(C)C)cc2)cc1		11.2 µM (active)
CC(C)(C)C(=O)CSc1ccc(S(=O)(=O)N2CCCC2)cn1	5.1% (inactive)	
CN(CCc1ccccc1)C(=O)c1cccc(NC(=O)Cc2cccc(NC(=O)C3CCCN(C(=O)C4CCC4)C3)c2)c1 (stereo not drawn)		10 µM (active)
CN(CC(=O)Nc1cccc(F)c1)CC(=O)Nc1cccc([N+](=O)[O-])c1	-21.1% (inactive)	
CCCOc1ccc(C(=O)CCC(=O)OC(C)C(=O)Nc2ccc(NC(C)=O)cc2)cc1 (stereo not drawn)	26.7% (inactive)	
Cc1cc(C(=O)OCC(=O)Nc2c(F)cccc2F)c(C)n1C1CC1	13.6% (inactive)	
CC(CN1CCOCC1)OC(=O)c1ccc(Cl)cc1Cl (stereo not drawn)	17.4% (inactive)	
c1ccc(-c2cc(-c3ccccc3)[nH]n2)cc1	-23.8% (inactive)	
COc1ccc2ccccc2c1/C=N/NC(=O)c1cc(C)[nH]n1	-6.93% (inactive)	
O=C(C(c1ccccc1)c1ccccc1)N1CCN(CC(O)COc2ccccc2)CC1 (stereo not drawn)	-27.7% (inactive)	
CCc1cccc(NC(=O)C2CCCN(S(=O)(=O)c3ccc4[nH]c(=O)ccc4c3)C2)c1 (stereo not drawn)	-6.12% (inactive)	
COC(=O)[C@H](C)NC(=O)Nc1ccc(OC(F)(F)F)cc1	8.34% (inactive)	
Cc1cc(C)c[n+](-c2nc3ccccc3nc2[N-]S(=O)(=O)c2cccs2)c1	0.641% (inactive)	
O=C(Nc1ccn(CCCNCc2ccc3[nH]ccc3c2)c(=O)n1)OCc1ccccc1	5.42% (inactive)	
